Bioassay records from PubChem.
Only some compounds are listed: those with a hit (about 1.8% of all), similar ones and a draw of the others.
PTHR1 ag – qHTS for PTHR1 Agonists: Primary Screen | 0.075% of 410,000 active | HEK293 GP2 PTHR1 cells, GloSensor cAMP luminescence, 1 h | Potency, µM (top dose mostly 115 µM), most hits filed as activators; note: nearly all actives have a fitted effect of over 55% in size
Target sequence (Q03431 whole entry, looked up): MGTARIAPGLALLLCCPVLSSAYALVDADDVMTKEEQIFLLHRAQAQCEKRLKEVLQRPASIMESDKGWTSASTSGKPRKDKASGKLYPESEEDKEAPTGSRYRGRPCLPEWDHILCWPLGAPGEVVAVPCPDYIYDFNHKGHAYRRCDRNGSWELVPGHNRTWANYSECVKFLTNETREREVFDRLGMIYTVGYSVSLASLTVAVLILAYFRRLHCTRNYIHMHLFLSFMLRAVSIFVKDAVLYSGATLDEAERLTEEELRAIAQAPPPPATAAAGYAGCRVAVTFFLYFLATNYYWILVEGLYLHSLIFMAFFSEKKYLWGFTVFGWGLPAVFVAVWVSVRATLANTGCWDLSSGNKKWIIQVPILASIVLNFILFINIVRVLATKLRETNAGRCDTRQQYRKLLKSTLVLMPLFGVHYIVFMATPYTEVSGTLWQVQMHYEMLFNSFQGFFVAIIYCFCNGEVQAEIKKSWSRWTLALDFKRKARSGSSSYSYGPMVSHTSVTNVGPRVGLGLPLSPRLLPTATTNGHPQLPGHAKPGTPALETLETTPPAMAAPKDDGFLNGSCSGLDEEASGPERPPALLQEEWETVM
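HEK-293-derived GP2 cells expressing PTHR1 and a GloSensor cAMP reporter, 3,000/well, plated overnight, given luciferin plus IBMX (each 0.5 mM as added) for 1 h at 37 °C, then compound for 1 h at 37 °C. Luminescence was read after 15 min at room temperature.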
GLP1R inv ag – qHTS of GLP-1 Receptor Inverse Agonists (Inhibition Mode); Glucagon-like peptide 1 receptor (Homo sapiens), P43220; HEK293 GLP-1R CRE-luciferase, luminescence, 24 h; GLP-1R form is constitutively active; Potency, µM (highest dose often 38.3 µM), usual class: inhibitors; 1.6% of 410,000 active; AID 624417, 2012; note: nearly all actives have a fitted effect of over 55% in size
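Assay principle: reduced luminescence from a cAMP-responsive reporter in HEK293 cells co-expressing a constitutively active GLP-1R. Conditions: 24 hr compound incubation, 37 deg C, 5% CO2.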
GLP1R ag – qHTS of GLP-1 Receptor Agonists; Glucagon-like peptide 1 receptor (Homo sapiens), P43220; HEK293 GLP-1R CRE-luciferase, luminescence, 4-6 h; cells express a hypersensitive GLP-1R form; Potency, µM (top dose mostly 45.6 µM), most hits filed as activators; 0.007% of 380,000 active; AID 624172, 2012
GLP1R cytotox – qHTS of GLP-1 Receptor Inverse Agonists: Cytotox Screen. HEK293 cAMP-luciferase reporter cells, luminescence, 24 h. Potency, µM (series often up to 38.3 µM), most hits filed as inhibitors. 0.13% of 410,000 active. AID 624418, 2012;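 note: loss of luciferase light is scored as toxicity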
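Cells in DMEM/10% Nu serum/1% pen-strep, 1536-well format. Pre-incubated 12 h, dosed with 23 nL compound, incubated a further 24 h. Luciferase detection, 12 min at room temp, luminescence.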
KAT2A inh – qHTS Assay for Inhibitors of GCN5L2. Histone acetyltransferase KAT2A (Homo sapiens), Q92830. GCN5L2 HAT assay, ThioGlo1 CoA-SH fluorescence. Potency, µM (doses to about 58.9 µM), hits mostly inhibitors. 0.21% of 390,000 active. AID 504327, 2011
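Enzyme at 20nM final was mixed with library compounds for 15 min at room temperature. Peptide H3(1-25) at 75uM, acetyl-CoA at 70uM and ThioGlo1 at 50uM were then added. Plates were read immediately and after 20 min (Ex340nm/Em540nm).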
RGS4 inh – Inhibitors of Regulator of G Protein Signaling (RGS) 4: qHTS. Transcreener GDP fluorescence polarization, RGS4-accelerated GTP hydrolysis. Potency, µM (doses to about 114 µM), usual class: inhibitors. Regulator of G-protein signaling 4 (Homo sapiens), P49798. 0.039% of 390,000 active; note: nearly all actives have a fitted effect of over 75% in size
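MLSMR compounds (23 nl, pin-transferred) preincubated 10 min at room temperature with a 500nM (2x) first reagent, then RGS4 at 900nM (2x) plus Transcreener GDP mix added; fluorescence polarization (620/688 nm) read before and after 90 min at 30 °C.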
Of the large screens only hits and unclear results are named; the others gave an inactive call; ! = a repeat was not active. Calls come from the whole dose curve; as a rule, active = well fitted curve in the direction sought with a large enough effect; inconclusive = small, poorly fitted or top-dose-only effect, or another doubt; inactive = no such curve, though single readings can be large; an effect the other way counts as inactive or inconclusive.

COC(=O)C1=C(C)NC(C)=C(C(=O)OC)C1C(=O)OC(C)C(=O)c1ccccc1 (stereo not given)	none
CCC(C)N(C(=O)c1csnn1)C(C(=O)NC1CCCC1)c1ccc(F)cc1 (stereo not given)	none
O=C(Cc1cccc(C(F)(F)F)c1)Nc1cc(S(=O)(=O)N2CCOCC2)ccc1N1CCCC1	none
Cc1ccc2c(c1)C1CN(C)CCC1N2C(=S)NC(=O)c1ccc(Br)cc1 (stereo not given)	GLP1R inv ag 11µM, GLP1R cytotox inconclusive
CCCCCCCCCCCCCCCC(=O)OC[C@H](O)[C@H]1OC[C@@H](O)[C@@H]1O	none (no result: PTHR1 ag, GLP1R inv ag, GLP1R cytotox, RGS4 inh)
Cc1ccc(NC(=O)C2CCN(S(=O)(=O)c3cccs3)CC2)cc1C	GLP1R inv ag 8.91µM
CCCN1CCN(C(=O)C2CCN(S(=O)(=O)c3c(C)noc3/C=C/c3ccc(C)cc3)CC2)CC1	GLP1R inv ag 3.2µM, GLP1R cytotox inconclusive
CCCNC(=O)c1cnn(-c2ccc(C)c(C)c2)c1C1CCN(C(=O)OC(C)(C)C)CC1	none (no result: GLP1R ag)
CN1C(=S)N(c2cccnc2)C(=O)/C1=C\c1ccc(C(C)(C)C)cc1	GLP1R inv ag 11µM, RGS4 inh inconclusive
COc1ccccc1N1CCN(CCNC(=O)Nc2cccc(C)c2C)CC1	GLP1R inv ag 3.2µM
Cc1c(C)n(CCCN(C)C)c2ncnc(NC3CCCCC3)c12	GLP1R inv ag 4µM
CN(Cc1ccccc1)S(=O)(=O)c1ccc(NC(=S)NC(=O)C2CCCCC2)cc1	GLP1R inv ag 2.5µM
Cc1ccc(NC(=O)C2CCCN(S(=O)(=O)c3c(C)noc3C)C2)c(Br)c1 (stereo not given)	none
O=C(NNC(=O)C1CCC1)c1ccc(F)cc1	none (no result: KAT2A inh, RGS4 inh)
COc1ccc(-c2nn3c(C4CCCCC4)nnc3s2)cc1OC	GLP1R ag 2.5µM, RGS4 inh inconclusive
O=S(=O)(Nc1cc(Br)cc2cccnc12)c1ccccc1	none (no result: PTHR1 ag, GLP1R inv ag, GLP1R ag, GLP1R cytotox, KAT2A inh)
Cn1c(=O)[nH]c(=O)c2c1[nH]c(=S)n2CCCc1ccccc1	KAT2A inh 15.8µM, RGS4 inh inconclusive
COC(=O)C1=C(C)N(c2ccc(S(N)(=O)=O)cc2)C(=O)C1	none
CC(C)NCC(O)(c1ccc(Cl)cc1)c1ccc(Cl)cc1	GLP1R inv ag 13µM
Cc1ccc(NC(=O)CN(C)CC(=O)Nc2sc3c(c2C(N)=O)CCC3)cc1	GLP1R inv ag inconclusive
CCC(Oc1ccccc1C)C(=O)N1CCCN(C)CC1 (stereo not given)	GLP1R inv ag inconclusive, KAT2A inh inconclusive
O=C(Nc1cc(-c2ccccc2)nn1C1CCCCC1)c1ccc(Cl)cc1	GLP1R inv ag 10µM
COc1ccc(C2CC(c3ccccc3)Oc3ccc(OC)cc32)cc1 (stereo not given)	none (no result: PTHR1 ag, GLP1R inv ag, GLP1R ag, GLP1R cytotox, KAT2A inh)
O=C(Cn1cc(SCc2cccc(C(F)(F)F)c2)c2ccccc21)N1CCCCCC1	GLP1R inv ag 7.94µM (no result: GLP1R ag)
O=C(CSc1ccc(Cl)cc1)N1CCN(c2ncc(C(F)(F)F)cc2Cl)CC1	none
O=S1(=O)c2ccccc2N(Cc2ccccc2)c2ccccc21	none (no result: GLP1R ag)
O=C(Nc1cccc(Cl)c1)Nc1cc(S(=O)(=O)N2CCCCC2)ccc1Cl	GLP1R inv ag 2.82µM
Cc1ccc(Cl)cc1N1CCN(C(=O)CSc2cc(=O)n(C)c3ccccc23)CC1	GLP1R inv ag 10µM (no result: GLP1R ag)
